Molecules are shown by their SMILES. About 83,000 compounds went through this panel and 20% of them were active in at least one assay; those are over-represented in the sample as a whole.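 Negative percent growth values reflect cell death: -40 means 40% of the cells present at the start died, and -100 means all died.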 Values without a mark were called inactive. Active and inactive are the calls of the source. The calls were made as follows: active = growth percent below 10; inactive = the rest.

One assay relates to HT29 colon. The assay is described as follows: NCI-60 one-dose screen, 48 h (100 = growth as untreated, 0 = no growth, -100 = all killed). Particulars: 10 µM unless noted.
As for `CCN(CC)CCCCCCNc1cc(OC)cc2cccnc12`, the growth was -44.8% (active).
On to `COc1ccccc1Nc1cc(O)c2c(=O)cc(-c3ccccc3)oc2c1`, for which the growth was 17%.
On the same count and under the same terms, the value for `COc1ccc(C(O)c2cc3c(N)c(C(=O)Nc4ccc(Cl)cc4)sc3nc2C)cc1` (stereo unspecified) was -6.54% (active); that for `COc1cc(NCC(O)CN(CC(C)C)CC(C)C)c2nc(C)ccc2c1` (stereo unspecified) was 80.2%.
Same read-out and setting: to `CCCCCCCCCCN=C(N)N=C(N)N` belongs 41.6%.
In the case of `COc1ccc(C(O)c2cc3c(N)c(C(=O)Nc4cccc(Br)c4C)sc3nc2C)cc1` (stereo unspecified), the growth was -16% (active).
Still for that read-out and setting: the value for `CCCCCCCCCCCCCCCCCCOc1ccccc1N` was 92.5%; that for `CC(=O)O[C@H]1CC[C@@]2(C)[C@@H](CC[C@@H]3[C@@H]2CC[C@@]2(C)[C@H]3CC[C@]2(O)C(C)=O)C1` was 107%.
Same read-out and setting: the value for `CCC1(CC)NC(=O)c2c(c3ccc(Cl)c(Cl)c3n2C)C1C#N` (stereo unspecified) was 100%; that for `COc1ccc(C2CC(c3cccc(Nc4ccncc4)c3)=NN2c2cc(Cl)cc(Cl)c2)cc1` (stereo unspecified) was -17.5% (active).
The same measure, in the same setting: to `CC(=O)Nc1ccc(S(=O)(=O)NC2CCCCC2)cc1` belongs 95.4%; to `Clc1ccc(N2N=C(c3cccc(Nc4ccncc4)c3)CC2c2ccccc2)cc1` (stereo unspecified), 80.7%.
As for `CN1C2CCC1CN(c1cnc(C(=O)Nc3cc(F)cc4cccnc34)cn1)C2`, the growth is 37.1%.
On the same count and under the same terms, the value for `C=Cc1cc[n+](CCCCCCCCCCCC)cc1` was 99.2%.
Consider `CCCCCCCCCCCCCCCC(=O)OC[C@@]1(O)C[C@@]23CC[C@@H]4C(C)(C)[C@H](O)CC[C@@]4(C)[C@@H]2CC[C@H]1C3`, for which the growth is 104%.
Still for that read-out and setting: the value for `O=C(CN1CCOCC1)Nc1ccc2ncnc(Nc3ccc(OCc4cccc(F)c4)c(Cl)c3)c2c1` was 61%; that for `Clc1cc(Cl)cc(N2N=C(c3cccc(Nc4ccncc4)c3)CC2c2ccccc2)c1` (stereo unspecified) was 1.2% (active).
The same measure, in the same setting: to `C[C@]12CCc3nc(Nc4cccc(O)c4)sc3C1=CC[C@@H]1[C@@H]2CC[C@]2(C)/C(=N\NC(N)=S)CC[C@@H]12` belongs 3.21% (active); to `Cc1c2c(cc[n+]1Cc1ccccc1)c1ccc(OCc3ccccc3)cc1n2Cc1ccccc1`, -48.7% (active).
On the same count and under the same terms, the value for `O=C(O)CNC(=O)CN1C(=O)c2ccccc2C1=O` was 110%; that for `O=C(Nc1nc2ccc(C(=O)N3CCN(c4ccc(Cl)c(Cl)c4)CC3)cc2s1)c1ccc(NCCc2ccccc2)c([N+](=O)[O-])c1` was 100%.
As to `COc1ccccc1-c1c(-c2ccc(Cl)cc2)c2cc3c(cc2[nH]c1=O)OCCO3`, the growth is 69.6%.
On the same count and under the same terms, to `O=S(=O)(NCCNc1nccc(-c2c(-c3ccc(F)c(O)c3)nc3occn23)n1)c1ccccc1` belongs 61.5%; to `Clc1cc(Cl)cc(N2N=C(c3cccc(Nc4ccncc4)c3)CC2c2ccc(Br)cc2)c1` (stereo unspecified), -12.2% (active).
On the same count and under the same terms, to `Cn1c(COC(=O)NCCn2ccnc2)nc2c(N3CCOCC3)nc(-c3ccccc3)nc21` belongs -12.1% (active); to `Cc1c2c(cc[n+]1Cc1ccc(F)cc1)c1ccc(OCc3cccc(F)c3)cc1n2Cc1cccc(F)c1`, -74.9% (active); to `CCCOc1nc(SCCC)nc2c1cnn2-c1ccccc1`, 83.1%.
Still for that read-out and setting: the value for `Cc1ccc(/C=C/C(=O)c2ccc(N)cc2)c(C)c1` was 60.9%.
With `Cc1cc(C)c(C=O)c(C)c1`, the growth was 98.8%.
The same measure, in the same setting: to `COc1ccc(-c2c(-c3ccccc3)noc2N)cc1OC` belongs 101%; to `O=C1c2cccnc2C(=O)c2nc3cc(N4CCN(C5CC5)CC4)ccc3nc21`, -21.3% (active); to `c1ccc(N2N=C(c3cccc(Nc4ccncc4)c3)CC2c2ccc3c(c2)OCO3)cc1` (stereo unspecified), 6.66% (active).
Turning to `COc1cc(NCC(C)(O)CN(CC(C)C)CC(C)C)c2nc(C)ccc2c1` (stereo unspecified), the growth is 82%.
In the case of `C[C@@H]1CN(Cc2ccc(/C=C/c3n[nH]c4ccc5nc(-c6cn[nH]c6C(F)(F)F)c6c(c5c34)CCCC6)cc2)C[C@H](C)O1`, the growth was 7.17% (active).
On the same count and under the same terms, the value for `CC1(C)CCCN1CCCN1c2ccccc2Sc2ccc(Cl)cc21` was 26.4%; that for `CC1CCN(C(=O)OCc2nc3nc(Cl)nc(N4CCOCC4)c3[nH]2)CC1` was -66.8% (active); that for `CC1(C)CN(c2cnc(C(=O)Nc3cc(F)cc4cccnc34)cn2)CCN1` was 47.1%.
On the same count and under the same terms, the value for `Cn1c(COC(=O)NCCN2CCOCC2)nc2c(N3CCOCC3)nc(-c3ccccc3)nc21` was -58.1% (active).

In the next assay the test system is SNB-75 CNS. The assay is described as above. The settings on record: 10 µM unless noted.
In the case of `CCN(CC)CCCCCCNc1cc(OC)cc2cccnc12`, the growth is 75.5%.
The same measure, in the same setting: the value for `COc1ccccc1Nc1cc(O)c2c(=O)cc(-c3ccccc3)oc2c1` was -4.79% (active).
Same read-out and setting: the value for `COc1ccc(C(O)c2cc3c(N)c(C(=O)Nc4ccc(Cl)cc4)sc3nc2C)cc1` (stereo unspecified) was -22.5% (active); that for `COc1cc(NCC(O)CN(CC(C)C)CC(C)C)c2nc(C)ccc2c1` (stereo unspecified) was 97.9%.
On the same count and under the same terms, to `CCCCCCCCCCN=C(N)N=C(N)N` belongs 3.65% (active); to `COc1ccc(C(O)c2cc3c(N)c(C(=O)Nc4cccc(Br)c4C)sc3nc2C)cc1` (stereo unspecified), -1.38% (active); to `CCCCCCCCCCCCCCCCCCOc1ccccc1N`, 82.8%.
With `CC(=O)O[C@H]1CC[C@@]2(C)[C@@H](CC[C@@H]3[C@@H]2CC[C@@]2(C)[C@H]3CC[C@]2(O)C(C)=O)C1`, the growth was 94.9%.
The same measure, in the same setting: the value for `CCC1(CC)NC(=O)c2c(c3ccc(Cl)c(Cl)c3n2C)C1C#N` (stereo unspecified) was 90%.
For `COc1ccc(C2CC(c3cccc(Nc4ccncc4)c3)=NN2c2cc(Cl)cc(Cl)c2)cc1` (stereo unspecified), the growth was 65.9%.
Still for that read-out and setting: to `CC(=O)Nc1ccc(S(=O)(=O)NC2CCCCC2)cc1` belongs 86.3%; to `Clc1ccc(N2N=C(c3cccc(Nc4ccncc4)c3)CC2c2ccccc2)cc1` (stereo unspecified), 65%.
Same read-out and setting: to `CN1C2CCC1CN(c1cnc(C(=O)Nc3cc(F)cc4cccnc34)cn1)C2` belongs 92.5%.
The same measure, in the same setting: to `C=Cc1cc[n+](CCCCCCCCCCCC)cc1` belongs 97.4%.
Take `CCCCCCCCCCCCCCCC(=O)OC[C@@]1(O)C[C@@]23CC[C@@H]4C(C)(C)[C@H](O)CC[C@@]4(C)[C@@H]2CC[C@H]1C3`: the growth is 99.6%.
On the same count and under the same terms, the value for `O=C(CN1CCOCC1)Nc1ccc2ncnc(Nc3ccc(OCc4cccc(F)c4)c(Cl)c3)c2c1` was 69.1%; that for `Clc1cc(Cl)cc(N2N=C(c3cccc(Nc4ccncc4)c3)CC2c2ccccc2)c1` (stereo unspecified) was 77.4%; that for `C[C@]12CCc3nc(Nc4cccc(O)c4)sc3C1=CC[C@@H]1[C@@H]2CC[C@]2(C)/C(=N\NC(N)=S)CC[C@@H]12` was 1.36% (active).
Take `Cc1c2c(cc[n+]1Cc1ccccc1)c1ccc(OCc3ccccc3)cc1n2Cc1ccccc1`: the growth was -18% (active).
Still for that read-out and setting: the value for `O=C(O)CNC(=O)CN1C(=O)c2ccccc2C1=O` was 90.4%.
As for `O=C(Nc1nc2ccc(C(=O)N3CCN(c4ccc(Cl)c(Cl)c4)CC3)cc2s1)c1ccc(NCCc2ccccc2)c([N+](=O)[O-])c1`, the growth is 98.1%.
The same measure, in the same setting: to `COc1ccccc1-c1c(-c2ccc(Cl)cc2)c2cc3c(cc2[nH]c1=O)OCCO3` belongs 88.6%; to `O=S(=O)(NCCNc1nccc(-c2c(-c3ccc(F)c(O)c3)nc3occn23)n1)c1ccccc1`, 71.9%; to `Clc1cc(Cl)cc(N2N=C(c3cccc(Nc4ccncc4)c3)CC2c2ccc(Br)cc2)c1` (stereo unspecified), 78.3%.
On the same count and under the same terms, the value for `Cn1c(COC(=O)NCCn2ccnc2)nc2c(N3CCOCC3)nc(-c3ccccc3)nc21` was -89.9% (active).
Consider `Cc1c2c(cc[n+]1Cc1ccc(F)cc1)c1ccc(OCc3cccc(F)c3)cc1n2Cc1cccc(F)c1`, for which the growth is -88.7% (active).
Same read-out and setting: to `CCCOc1nc(SCCC)nc2c1cnn2-c1ccccc1` belongs 98.6%.
On the same count and under the same terms, the value for `Cc1ccc(/C=C/C(=O)c2ccc(N)cc2)c(C)c1` was 97.8%.
With `Cc1cc(C)c(C=O)c(C)c1`, the growth is 83%.
On the same count and under the same terms, to `COc1ccc(-c2c(-c3ccccc3)noc2N)cc1OC` belongs 101%; to `O=C1c2cccnc2C(=O)c2nc3cc(N4CCN(C5CC5)CC4)ccc3nc21`, -64.7% (active).
For `c1ccc(N2N=C(c3cccc(Nc4ccncc4)c3)CC2c2ccc3c(c2)OCO3)cc1` (stereo unspecified), the growth was 5.74% (active).
Turning to `COc1cc(NCC(C)(O)CN(CC(C)C)CC(C)C)c2nc(C)ccc2c1` (stereo unspecified), the growth was 81.4%.
On the same count and under the same terms, to `C[C@@H]1CN(Cc2ccc(/C=C/c3n[nH]c4ccc5nc(-c6cn[nH]c6C(F)(F)F)c6c(c5c34)CCCC6)cc2)C[C@H](C)O1` belongs -4.9% (active); to `CC1(C)CCCN1CCCN1c2ccccc2Sc2ccc(Cl)cc21`, 91%.
On the same count and under the same terms, the value for `CC1CCN(C(=O)OCc2nc3nc(Cl)nc(N4CCOCC4)c3[nH]2)CC1` was 14.8%.
`CC1(C)CN(c2cnc(C(=O)Nc3cc(F)cc4cccnc34)cn2)CCN1`: the growth is 72.9%.
On the same count and under the same terms, the value for `Cn1c(COC(=O)NCCN2CCOCC2)nc2c(N3CCOCC3)nc(-c3ccccc3)nc21` was -3.92% (active).

Values taken from PubChem BioAssay (NCI).
